# In PubChem BioAssay:
# Active and inactive are the calls of the source.
# Key:
# [1] = small molecules captured by biotinylated probe aFSTL3 – biochemical, small-molecule microarray, fluorescence 635/667, stem cell growth factor project, primary screen (AID 1064); settings: higher = more signal;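 further: measures binding of the biotinylated anti-FSTL3 antibody to printed compounds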
# [2] = binders from COS7 lysate, DM2A8 probe, primary screen, torsin A project, cell lysate, small-molecule microarray, fluorescence 635/667 (AID 1065); settings: higher = more signal, COS7 lysate expressing mutant human TOR1A
# [3] = small molecules captured by biotinylated probe aFGF2 – biochemical, small-molecule microarray, fluorescence 635/667, stem cell growth factor project, primary screen (AID 1067); settings: higher = more signal;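 further: measures binding of biotinylated aFGF2 protein to printed compounds on slides; z-score merges feature fluorescence and signal-to-noise across triplicate slides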
# [4] = small molecules captured by biotinylated probe aFGF10 – biochemical, small-molecule microarray, fluorescence 635/667, stem cell growth factor project, primary screen (AID 1071); settings: higher = more signal;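 further: score merges 667 nm spot intensity and signal to noise from triplicate slides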
# [5] = target: Neurogenic locus notch homolog protein 2 (Homo sapiens) (UniProt Q04721); test: small molecules binding Notch2 protein – biochemical, small-molecule microarray, 635 nm fluorescence, stem cell growth factors, primary screen (AID 1073); settings: higher = more signal
# Chain of Neurogenic locus notch homolog protein 2 (Homo sapiens) (Q04721 whole entry, looked up, canonical isoform): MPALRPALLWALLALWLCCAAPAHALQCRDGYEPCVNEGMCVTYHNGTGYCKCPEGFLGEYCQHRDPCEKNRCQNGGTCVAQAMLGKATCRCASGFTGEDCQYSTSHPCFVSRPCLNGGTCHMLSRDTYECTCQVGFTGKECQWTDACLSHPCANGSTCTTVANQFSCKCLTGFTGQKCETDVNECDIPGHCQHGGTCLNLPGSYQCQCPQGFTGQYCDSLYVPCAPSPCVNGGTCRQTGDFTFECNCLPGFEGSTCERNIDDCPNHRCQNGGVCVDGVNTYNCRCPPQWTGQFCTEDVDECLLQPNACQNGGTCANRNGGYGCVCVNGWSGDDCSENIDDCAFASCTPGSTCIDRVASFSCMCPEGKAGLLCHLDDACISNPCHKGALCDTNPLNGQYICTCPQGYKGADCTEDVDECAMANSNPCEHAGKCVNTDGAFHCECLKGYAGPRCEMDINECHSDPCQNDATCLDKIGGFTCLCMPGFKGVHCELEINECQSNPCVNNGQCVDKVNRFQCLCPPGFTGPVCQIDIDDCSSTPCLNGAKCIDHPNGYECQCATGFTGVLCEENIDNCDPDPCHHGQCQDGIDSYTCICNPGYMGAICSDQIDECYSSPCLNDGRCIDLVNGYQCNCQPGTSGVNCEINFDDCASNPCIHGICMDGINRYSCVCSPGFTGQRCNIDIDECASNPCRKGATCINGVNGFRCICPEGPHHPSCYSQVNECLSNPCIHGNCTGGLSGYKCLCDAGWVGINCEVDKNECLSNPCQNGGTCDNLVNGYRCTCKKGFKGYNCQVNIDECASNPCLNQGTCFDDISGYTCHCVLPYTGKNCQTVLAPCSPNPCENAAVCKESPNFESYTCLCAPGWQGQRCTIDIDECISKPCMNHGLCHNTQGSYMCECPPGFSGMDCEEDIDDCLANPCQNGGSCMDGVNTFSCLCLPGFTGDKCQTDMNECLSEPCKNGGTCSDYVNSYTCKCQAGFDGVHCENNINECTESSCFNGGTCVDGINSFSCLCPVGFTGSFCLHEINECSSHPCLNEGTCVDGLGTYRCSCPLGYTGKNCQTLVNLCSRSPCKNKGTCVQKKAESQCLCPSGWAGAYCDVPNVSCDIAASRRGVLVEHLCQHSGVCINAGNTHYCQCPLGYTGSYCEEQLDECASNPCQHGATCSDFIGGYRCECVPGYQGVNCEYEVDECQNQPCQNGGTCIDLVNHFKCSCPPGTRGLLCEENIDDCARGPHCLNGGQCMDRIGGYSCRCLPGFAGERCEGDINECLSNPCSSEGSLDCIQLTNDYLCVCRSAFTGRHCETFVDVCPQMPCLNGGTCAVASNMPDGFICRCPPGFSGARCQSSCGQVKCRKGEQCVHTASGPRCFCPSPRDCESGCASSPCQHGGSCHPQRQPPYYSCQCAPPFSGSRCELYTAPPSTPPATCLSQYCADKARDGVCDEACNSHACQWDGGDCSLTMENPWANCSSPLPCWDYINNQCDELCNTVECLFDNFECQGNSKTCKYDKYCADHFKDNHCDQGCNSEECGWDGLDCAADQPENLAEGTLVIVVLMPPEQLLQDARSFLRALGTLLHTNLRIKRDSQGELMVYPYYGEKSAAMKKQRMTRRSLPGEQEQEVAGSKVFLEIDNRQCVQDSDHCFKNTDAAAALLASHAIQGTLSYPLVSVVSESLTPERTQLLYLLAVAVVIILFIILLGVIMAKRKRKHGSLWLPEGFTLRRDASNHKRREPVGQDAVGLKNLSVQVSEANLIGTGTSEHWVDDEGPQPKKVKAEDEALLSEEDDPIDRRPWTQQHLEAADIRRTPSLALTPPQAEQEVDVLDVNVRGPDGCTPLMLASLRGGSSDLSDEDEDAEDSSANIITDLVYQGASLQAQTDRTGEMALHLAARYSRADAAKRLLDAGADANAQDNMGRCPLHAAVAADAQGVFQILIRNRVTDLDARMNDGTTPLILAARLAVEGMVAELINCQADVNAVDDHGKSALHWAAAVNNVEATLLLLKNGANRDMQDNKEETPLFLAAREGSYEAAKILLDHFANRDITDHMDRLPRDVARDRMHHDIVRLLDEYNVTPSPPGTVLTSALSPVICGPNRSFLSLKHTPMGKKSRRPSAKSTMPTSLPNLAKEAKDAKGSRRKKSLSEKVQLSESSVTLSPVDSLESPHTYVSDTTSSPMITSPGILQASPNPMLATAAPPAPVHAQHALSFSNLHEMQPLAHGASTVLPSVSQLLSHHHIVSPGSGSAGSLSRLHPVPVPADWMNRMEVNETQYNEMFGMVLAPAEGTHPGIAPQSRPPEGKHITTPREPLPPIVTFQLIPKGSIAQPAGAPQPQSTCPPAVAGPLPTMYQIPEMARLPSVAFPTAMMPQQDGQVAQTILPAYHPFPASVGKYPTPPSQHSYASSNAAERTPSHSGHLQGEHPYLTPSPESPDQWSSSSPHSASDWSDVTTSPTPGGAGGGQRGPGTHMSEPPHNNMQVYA
# [6] = target: Pro-neuregulin-1, membrane-bound isoform (Homo sapiens) (UniProt Q02297); test: small molecules binding neuregulin-1 protein – biochemical, small-molecule microarray, fluorescence 635/667, psychiatric disease protein project, primary screen (AID 1075); settings: NRG1 binding, 635 nm fluorescence, higher = more signal;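 further: score combines 667 nm spot fluorescence with signal to noise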
# Chain of Pro-neuregulin-1, membrane-bound isoform (Homo sapiens) (Q02297 whole entry, looked up, the tested form may be a part, canonical isoform): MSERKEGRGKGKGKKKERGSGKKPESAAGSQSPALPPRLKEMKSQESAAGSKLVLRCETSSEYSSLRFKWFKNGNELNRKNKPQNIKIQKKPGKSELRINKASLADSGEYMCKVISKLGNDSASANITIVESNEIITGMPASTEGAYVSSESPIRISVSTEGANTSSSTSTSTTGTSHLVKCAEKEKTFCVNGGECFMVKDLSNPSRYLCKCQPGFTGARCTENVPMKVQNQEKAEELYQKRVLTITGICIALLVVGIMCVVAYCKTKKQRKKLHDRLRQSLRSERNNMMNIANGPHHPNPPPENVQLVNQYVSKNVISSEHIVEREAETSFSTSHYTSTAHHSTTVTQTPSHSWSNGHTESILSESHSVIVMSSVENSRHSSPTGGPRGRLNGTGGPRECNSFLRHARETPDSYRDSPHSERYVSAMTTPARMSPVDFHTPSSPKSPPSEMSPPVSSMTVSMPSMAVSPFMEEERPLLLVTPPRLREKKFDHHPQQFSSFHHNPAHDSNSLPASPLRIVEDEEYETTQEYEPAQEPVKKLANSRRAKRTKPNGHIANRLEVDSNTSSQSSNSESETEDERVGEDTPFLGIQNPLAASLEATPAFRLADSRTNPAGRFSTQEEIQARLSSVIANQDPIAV
# [7] = test system: Neuregulin-1 EGF-like domain; test: small molecules binding NRG1 EGF domain – biochemical, small-molecule microarray, 635 nm fluorescence, primary screen (AID 1081); settings: higher = more signal;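 further: binding of the protein to compounds printed on small-molecule microarray slides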
# [8] = FRG1 expression reporter modulators in myotubes – cell-based, C2C12 myotubes, firefly/Renilla luciferase, luminescence, FRG1 inhibition for FSHD, primary screen (AID 1084); settings: FRG1 promoter luciferase, higher = more signal, called active from +8 up or from −8 down
# [9] = small molecules captured by biotinylated probe aFST – biochemical, small-molecule microarray, fluorescence 635/667, stem cell growth factor project, primary screen (AID 1086); settings: higher = more signal;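 further: score merges 667 nm fluorescence with signal-to-noise of each printed compound spot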
# [10] = binders of probe aHhip on microarray, primary screen, stem cell growth factor project, biochemical, small-molecule microarray, fluorescence 635/667 (AID 1087); settings: higher = more signal;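 further: score merges spot fluorescence at 667nm with spot signal to noise ratio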
Compound,composite z-score [1],composite z-score [2],composite z-score [3],composite z-score [4],composite z-score [5],composite z-score [6],composite z-score [7],z-score [8],composite z-score [9],composite z-score [10]
Cc1ccc([C@H]2C(C(=O)O)=CCN2S(=O)(=O)c2ccc(C)cc2)cc1,-0.0451,0.0722,-0.0271,0.231,0.539,1.24,1.1,-0.186 (inactive),0.224,-0.0305
COCCOC(=O)N1C(=O)[C@@]2(c3ccccc31)[C@H](C(=O)N1CCc3cc(OC)c(OC)cc3C1)[C@H]1C(=O)O[C@H](c3ccccc3)[C@H](c3ccccc3)N1[C@@H]2c1ccc(O)cc1,-0.159,0.706,-0.0303,0.647,1.28,0.832,1.26,-2.26 (inactive),-0.0345,0.0302
C[N+](C)(C)CCCC[C@@H]1NC(=O)[C@H]2C[C@@H](C(=O)NCCCCCCNC(=O)CS)[C@@H](c3ccc(O)cc3)N2C1=O,0.312,2,-0.131,-0.457,-1.36,1.7,1.41,-0.395 (inactive),-0.39,-0.0994
[N-]=[N+]=Nc1ccccc1C[C@@]1(C(=O)N2CCCCC2)N=C(c2ccc(OCCCO)cc2)O[C@@H]1c1ccccc1N=[N+]=[N-],1.23,0.436,0.286,0.758,1.6,0.429,1.17,-2.04 (inactive),1.14,-0.121
COC(=O)[C@@]1(Cc2ccc(F)cc2)[C@H]2c3cc(C(=O)N(C)C)n(Cc4ccc(C)o4)c3C[C@H]2CN1C(=O)c1ccccc1,2.58,3.31,0.62,0.0793,0.0386,1.8,1.13,0.626 (inactive),2.31,0.683
O=C(NC1CC1)[C@@H]1c2ccccc2C(=O)N(Cc2cc(F)cc(C(F)(F)F)c2)[C@H]1c1ccc(CO)cc1,0.388,0.195,-0.172,0.327,-0.697,-0.13,1.04,-0.594 (inactive),0.254,-0.194
CCCCCN1CC=CC23O[C@@H]4C=CCOC(=O)[C@@H]4[C@H]2C(=O)N(C(C)CO)[C@@H]3C1=O (stereo not given in full),0.484,1.52,-0.195,-0.109,-0.825,0.913,1.49,-0.02 (inactive),-0.637,-0.399
N#Cc1ccc(C(O)C2C=CC3C(=O)N(c4ccccc4)C(=O)C3N2Nc2ccccc2F)cc1 (stereo not given),-0.367,0.362,0.315,0.936,1.37,1.24,-0.0077,0.372 (inactive),0.716,-0.0994
COCCCNC(=O)[C@@H]1c2ccccc2C(=O)N(Cc2ccccc2)[C@H]1c1ccc(CO)cc1,0.0981,0.361,-0.0952,0.12,0.712,0.943,0.565,-0.179 (inactive),0.418,0.253
C=CC[C@]1(C(N)=O)N=C(c2ccc(OCCCO)cc2)O[C@H]1c1ccccc1,0.966,-0.148,-0.0286,-0.0773,0.494,1.92,1.29,-1.59 (inactive),-0.0521,-0.0296
CCCCCCc1nc(-c2ccc(-c3ccc(Cl)c(Cl)c3)o2)cc2c1[Si](C(C)C)(C(C)C)O[C@H]2c1ccccc1,0.0771,-0.543,-0.116,-0.379,-0.797,0.501,-0.412,0.213 (inactive),-0.265,0.0505
COc1ccc([Si](C)(C)[C@H]2[C@H](CCO)O[C@@]3(C(=O)N(Cc4ccccc4)c4ccc(N5CCCCC5=O)cc43)[C@@H]2C)cc1,-0.347,0.455,-0.0428,0.74,0.333,0.39,0.909,-2.44 (inactive),-0.227,-0.0645
O=C1O[C@@H](c2ccccc2)[C@@H](c2ccccc2)N2[C@@H](c3ccc(OCCO)cc3)[C@]3(C(=O)Nc4ccc(C#CCCO)cc43)[C@@H](C(=O)NC[C@H](O)c3ccccc3)[C@H]12,0.193,0.458,-0.0281,0.902,0.578,1.01,1.17,-0.772 (inactive),0.456,0.0052
CC(C)N1CC=CC23O[C@@H]4C=CCOC(=O)[C@@H]4[C@H]2C(=O)N(CCCCCO)[C@@H]3C1=O (stereo not given in full),-0.354,0.272,-0.153,-0.267,-0.669,0.24,1.27,-0.907 (inactive),-0.308,-0.132
COc1ccc(C#Cc2ccc3c(c2)[C@]2(C(=O)N3)[C@H](c3ccc(O)cc3)N3[C@H](c4ccccc4)[C@H](c4ccccc4)OC(=O)[C@H]3[C@@H]2C(=O)N2CCc3cc(OC)c(OC)cc3C2)cc1,-0.284,0.0877,0.0106,0.355,0.84,1.32,1.26,1.46 (inactive),0.464,0.0505
O=C1OCC=C[C@H]2OC34C=CCN(CCN5CCOCC5)C(=O)[C@H]3N(CCO)C(=O)[C@@H]4[C@@H]12 (stereo not given in full),-0.341,-0.483,-0.0985,-0.659,-0.273,0.605,0.242,1.02 (inactive),-0.218,-0.412
COc1ccc([Si](C)(C)[C@H]2[C@H](CCn3cc([C@H](O)c4ccccc4)nn3)O[C@@]3(C(=O)N(C)c4ccccc43)[C@@H]2C)cc1,0.0044,0.165,-0.0418,-0.209,-0.623,0.104,0.553,-1.36 (inactive),-0.619,-0.199

Compound,composite z-score [1],composite z-score [2],composite z-score [3],composite z-score [4],composite z-score [5],composite z-score [6],composite z-score [7],z-score [8],composite z-score [9],composite z-score [10]
CC(=O)n1cc(C(O)C2C=CC3C(=O)NC(=O)C3N2Nc2ccccn2)c2ccccc21 (stereo not given),0.125,0.0908,-0.0583,0.122,0.887,0.298,1.27,1.15 (inactive),0.221,-0.179
CCCCC(O)C1C=CC2C(=O)N(C)C(=O)C2N1N1CCCCC1 (stereo not given),0.515,0.314,0.0311,0.591,1.56,1.12,1.42,0.733 (inactive),1.3,-0.0618
C=C(C(=O)CC[C@H](OC(C)=O)c1ccccc1OCCO)C(C)C,-0.214,-1.03,-0.0985,0.317,-0.926,-0.49,-0.862,-4.37 (inactive),-0.327,0.0854
COc1cc(OC)c(C(O)C2C=CC3C(=O)NC(=O)C3N2Nc2ccccn2)cc1Br (stereo not given),0.159,0.56,-0.0494,0.561,1.24,1.48,1.44,1.21 (inactive),0.0594,-0.141
O=C(CS)NCCCCCNC(=O)[C@H]1C[C@H]2C(=O)NCC(=O)N2[C@H]1c1cccc(OCCO)c1,0.656,-0.498,-0.0579,-0.461,-1.2,1.33,0.375,3.3 (inactive),-0.793,-0.176
C=C(CCCC)/C(=C/C[C@@H](OC(C)=O)c1cccc(OCCO)c1)c1cnc2ccccc2c1,-0.0295,0.314,-0.0015,0.0122,0.249,0.122,0.274,-0.269 (inactive),0.219,0.235
COCCCNC(=O)[C@@]1(CCS(=O)(=O)c2ccccc2)N=C(c2ccc(OCCCO)cc2)O[C@H]1c1ccccc1N=[N+]=[N-],0.205,2.1,0.137,1.17,1.48,1.7,1.23,1.72 (inactive),1.63,-0.0645
CCCCCCc1nc(-c2ccc(-c3ccc(Cl)c(Cl)c3)o2)c(C)c2c1[Si](C(C)C)(C(C)C)OC2,-0.495,-0.866,-0.144,-0.475,-0.363,0.0643,-0.416,0.333 (inactive),-0.0878,0.0505
[N-]=[N+]=Nc1ccccc1C[C@]1(C(=O)N2CCCCC2)COC(c2ccc(OCCCO)cc2)=N1,-0.11,0.0405,0.0605,0.87,0.708,1.64,0.995,-2.42 (inactive),0.755,-0.353
CCOC(=O)C1=CCC(c2ccc(F)cc2)N(S(=O)(=O)c2ccc(C)cc2)C1 (stereo not given),0.605,0.816,0.0198,-0.105,0.552,0.199,0.116,-2.7 (inactive),0.135,-0.226
COc1ccc(-c2cc3c(c(Cc4ccccc4)n2)[Si](C(C)C)(C(C)C)OC3)cn1,-0.305,0.28,-0.0668,0.0198,0.0333,-0.53,-0.723,-1.27 (inactive),0.29,-0.236
CO[C@H]1O[C@H](CO)[C@@H](OC(=O)Nc2ccc(Oc3ccccc3)cc2)[C@H](OC(=O)Nc2ccc3c(c2)OCO3)[C@@H]1OC(=O)Nc1ccc2c(c1)OCO2,0.154,0.333,-0.0493,1.22,1.55,0.516,1.09,-0.0746 (inactive),0.8,0.28
O=C1O[C@H](c2ccccc2)[C@H](c2ccccc2)N2[C@H]1[C@@H](C(=O)NC[C@H](O)c1ccccc1)[C@]1(C(=O)Nc3ccc(C#CC4=CCCCC4)cc31)[C@H]2c1ccccc1OCCO,0.185,0.463,0.0637,0.496,0.908,0.298,1.07,-0.341 (inactive),0.599,-0.0645
C=CC[C@]1(C(=O)N2CCOCC2)N=C(c2ccc(OCCCO)cc2)O[C@H]1c1ccccc1N=[N+]=[N-],-0.0247,0.572,0.102,0.642,1.24,1.8,1.25,-0.322 (inactive),1.2,0.0596
O=C1N(CCS(=O)(=O)c2ccccc2)c2ccccc2[C@@H]2OC(c3ccc(OCCCO)cc3)=N[C@]12Cc1ccccc1,-0.0695,0.437,-0.165,0.307,0.849,1.38,1.29,-4.02 (inactive),0.57,-0.156
CN1C(=O)C2C=CC(C(O)c3c(F)cccc3Cl)N(NC(=O)OC(C)(C)C)C2C1=O (stereo not given),0.171,0.233,0.0111,1.11,1.23,1.49,1.3,0.636 (inactive),0.888,0.0623
